For test [1], the target named is Cytochrome P450 3A7 (Homo sapiens) (UniProt P24462). In words: Cytochrome P450 family 3 subfamily A member 7 (CYP3A7) small molecule antagonists: luciferase biochemical qHTS assay (AID 1963596). For activity change, negative = inhibition: % is set by controls: 0 for no effect and ±100 for the full control effect. Note: nearly all actives have a fitted effect of over 40% in size. In a few lines: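 Recombinant CYP3A7 P450-Glo luminescent assay: enzyme-proluciferin substrate mix preincubated with compound 10 min at room temperature, reaction started with NADPH regeneration system for 1 h. Luciferin detected by luminescence; ketoconazole as positive control.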
Chain of Cytochrome P450 3A7 (Homo sapiens) (P24462 whole entry, looked up): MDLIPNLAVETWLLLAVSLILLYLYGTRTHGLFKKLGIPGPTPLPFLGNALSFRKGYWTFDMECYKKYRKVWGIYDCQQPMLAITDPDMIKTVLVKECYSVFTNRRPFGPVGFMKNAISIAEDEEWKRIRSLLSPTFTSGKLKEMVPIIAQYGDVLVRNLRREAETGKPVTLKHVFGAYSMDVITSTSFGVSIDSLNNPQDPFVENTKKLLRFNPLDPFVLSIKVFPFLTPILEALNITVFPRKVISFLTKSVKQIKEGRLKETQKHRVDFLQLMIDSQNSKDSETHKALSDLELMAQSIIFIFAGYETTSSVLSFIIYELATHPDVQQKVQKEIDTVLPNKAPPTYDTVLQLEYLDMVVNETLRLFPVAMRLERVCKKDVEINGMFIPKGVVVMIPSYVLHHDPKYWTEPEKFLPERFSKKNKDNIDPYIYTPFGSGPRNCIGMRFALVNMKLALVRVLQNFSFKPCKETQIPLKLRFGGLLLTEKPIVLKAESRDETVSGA
For orientation: In qHTS, concentration-response curves come from the screen itself.

Test [2] can be described thus: Viability qHTS for spleen associated tyrosine kinase inhibitor (SYKi) naive MV4-11 cells (AID 1963823). Note: nearly all actives have a fitted effect of over 40% in size. The method in brief:
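Compounds were dispensed acoustically onto plates, MV4-11 cells (SYKi-naive) added at 500 per well, and plates incubated 72 hr at 37 C. CellTiter-Glo was added and luminescence measured after 10 min.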

Test [3] is described as follows: Viability qHTS for spleen associated tyrosine kinase inhibitor (SYKi) drug resistant MV4-11 cells (AID 1963824). Note: nearly all actives have a fitted effect of over 35% in size. In a few lines: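 CellTiter-Glo luminescence, read 10 min after reagent addition, reports viability after a 72 hr compound exposure. Cells are an MV4-11 line made resistant to SYK inhibition, seeded at 500 per well onto compound-containing plates.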

Inconclusive results are not listed. A number with no mark means an inactive call. Calls of active or inactive are those of the source. Calls come from the whole dose curve; as a rule, active = well fitted curve in the direction sought with a large enough effect; inconclusive = small, poorly fitted or top-dose-only effect, or another doubt; inactive = no such curve, though single readings can be large; an effect the other way counts as inactive or inconclusive.
Potency is the fitted concentration of half-maximal effect.

For `COc1ccc(NC(=O)N2CCc3c2ccc2ccccc32)cc1N1CCN(C)CC1`, in test [1], the Potency result was “inactive”. Also, the Potency was 9.2 µM (active) in test [2] and 8.2 µM (active) in test [3].
Turning to `CC1(C)Oc2ncnc(N)c2N=C1c1ccc(C2CCC(CC(=O)O)CC2)cc1` (stereo not drawn), the Potency entry in test [1], in test [2] and in test [3] was “inactive” in each case.
On to `CCn1ccc(NS(=O)(=O)c2ccc(N)cc2)nc1=O`, for which the Potency result in test [1], in test [2] and in test [3] was “inactive” throughout.
Regarding `O=C(O)[C@H]1Cc2ccccc2CN1`, the activity change, negative = inhibition in test [1] is 2.34% [at 11.5 µM]. In addition, the viability (% of control) in test [2] is 95.6% [at 4.97 µM]. In addition, in test [3], the viability, % of control is 101% [at 4.97 µM].
In the case of `O=S(=O)(c1ccc(Cl)cc1)N1CCN(c2ccnc3cc(Cl)ccc23)CC1`, the Potency entry in test [1] was “inactive”. Also, the Potency in test [2] and in test [3] was 16.4 µM (active) in each case.
Regarding `O=C(Nc1ccc(N2CCC(C(=O)N3CCOCC3)CC2)cc1)c1cnc(Oc2ccccc2)nc1`, the Potency entry in test [1], in test [2] and in test [3] was “inactive” in each case.
Take `CC[C@H]1OC(=O)C[C@@H](O)[C@H](C)[C@@H](O[C@@H]2O[C@H](C)[C@@H](O)[C@H](N(C)C)[C@H]2O)[C@@H](CCN2C[C@H](C)C[C@H](C)C2)C[C@@H](C)C(=O)/C=C/C(C)=C/[C@@H]1CO[C@@H]1O[C@H](C)[C@@H](O)[C@@H](OC)[C@H]1OC`: the Potency entry in test [1], in test [2] and in test [3] was “inactive” each time.
Regarding `O=S(=O)(Cc1ccccc1)Nc1ccc(-c2ccc3c(cnn3-c3ccc(F)cc3)c2)c(C(F)(F)F)c1`, the figures for the Potency in test [1], in test [2] and in test [3] were 12 µM (active), 16.4 µM (active) and 20.6 µM (active), respectively.
Consider `CC(C)=CCNc1ncnc2c1ncn2[C@@H]1O[C@H](CO)[C@@H](O)[C@H]1O`, for which the Potency entry in test [1] was “inactive”. Further, the Potency in test [2] is 0.82 µM (active); in test [3], 0.58 µM (active).
Turning to `CCOC(=O)N1CCC(CN(Cc2ccc(Cl)cc2)Cc2ccc([N+](=O)[O-])s2)C1` (stereo not drawn), the Potency entry in test [1] is “inactive”. Besides, the Potency in test [2] is 10.3 µM (active); in test [3] it was 16.4 µM (active).
In the case of `Cc1onc(-c2ccccc2)c1C(=O)N[C@@H]1C(=O)N2[C@@H]1SC(C)(C)[C@@H]2C(=O)O`, the Potency result in test [1], in test [2] and in test [3] was “inactive” in each case.
For `Nc1c(CC(=O)O)cccc1C(=O)c1ccc(Br)cc1`, the Potency result in test [1], in test [2] and in test [3] was “inactive” each time.
Regarding `COc1ccc(CCCN2CCC(COC(c3ccccc3)c3ccccc3)CC2)cc1`, in test [1], the Potency result was “inactive”. For the same compound, the Potency in test [2] and in test [3] was 10.3 µM (active) each time.
With `O=C1NC(=Nc2ccccc2F)S/C1=C\c1ccc(C(=O)O)cc1`, the Potency entry in test [1], in test [2] and in test [3] was “inactive” throughout.
Consider `O=C(NCc1ccccn1)Nc1nnc(-c2ccco2)o1`, for which the Potency result in test [1], in test [2] and in test [3] was “inactive” throughout.
Regarding `CNC(=O)Nc1ccc(OC)c(NC(=O)NC(=O)c2cc(F)c(F)cc2Cl)c1`, the Potency result in test [1], in test [2] and in test [3] was “inactive” each time.
`COC(=O)c1cc(Br)cnc1N1CCC(NC2CCCCC2)C(O)C1` (stereo not drawn): the Potency result in test [1], in test [2] and in test [3] was “inactive” throughout.
With `CCOCc1cc(OC)c(-c2ccc(C[C@H](NC(=O)c3c(F)cccc3F)C(=O)O)cc2)c(OC)c1`, the Potency entry in test [1], in test [2] and in test [3] was “inactive” each time.
As for `COc1ccc(C2(CNC(=O)c3ccc(NC(=O)c4ccco4)cc3)CCOCC2)cc1`, the Potency result in test [1], in test [2] and in test [3] was “inactive” in each case.
On to `N[C@@H](CCNCc1ccc(Cl)cc1)C(=O)N1CCCCC1`, for which the Potency result in test [1], in test [2] and in test [3] was “inactive” throughout.
Turning to `CCCCc1ccc(C(=O)Nc2cc(-c3ccc(Cl)cc3)nn2-c2ccc(Cl)cc2)cc1`, the Potency result in test [1], in test [2] and in test [3] was “inactive” in each case.
Turning to `CCOc1cc(C(C)(C)C)ccc1C1=NC(C)(c2ccc(Cl)cc2)C(C)(c2ccc(Cl)cc2)N1C(=O)N1CCN(CCCS(C)(=O)=O)CC1` (stereo not drawn), the Potency was 2.82 µM (active) in test [1], 10.3 µM (active) in test [2] and 9.2 µM (active) in test [3].
Regarding `CCN(CC)Cc1ccc(C(=O)N(CCc2ccccc2OC)[C@@H]2CCNC2)cc1`, the Potency entry in test [1] is “inactive”. Further, the Potency in test [2] and in test [3] was 3.17 µM (active) in each case.
For `O=C(O)CC1CCC(c2ccc(NC(=O)c3nnc(Nc4ccc(F)c(F)c4)o3)cc2)CC1` (stereo not drawn), the Potency result in test [1], in test [2] and in test [3] was “inactive” throughout.
With `COc1ccc(C2=N[C@@H](c3ccc(Cl)cc3)[C@@H](c3ccc(Cl)cc3)N2C(=O)N2CCNC(=O)C2)c(OC(C)C)c1`, in test [1], the Potency entry was “inactive”. For the same compound, the Potency in test [2] is 20.6 µM (active); in test [3], 10.3 µM (active).
In the case of `CCNC(=O)C1CC(F)(c2ccc(CN3CCCC3)c(F)c2)C1` (stereo not drawn), the Potency entry in test [1], in test [2] and in test [3] was “inactive” in each case.
Take `N#Cc1cc(CN2CCC(Nc3ncnc4sc(Cl)cc34)CC2)ccc1F`: the Potency entry in test [1] is “inactive”. Moreover, the Potency in test [2] is 9.2 µM (active); in test [3], 13 µM (active).
The like results for `CCCc1cc2c(N3CCN(C4=NCC(C)(C)S4)CC3)ncnc2s1` were, in that order, “inactive”, 8.2 µM (active) and 5.8 µM (active).
`FC(F)(F)Oc1ccc(-c2ccc3nnc(C(F)(F)F)n3c2)cc1`: the Potency result in test [1], in test [2] and in test [3] was “inactive” throughout.
For the compound `FC(F)(F)c1nnc2c(Sc3ccccc3)nc3ccc(Cl)cc3n12`, the Potency entry in test [1] is “inactive”. For the same compound, the Potency in test [2] was 1.46 µM (active); in test [3] it was 0.731 µM (active).
Take `CC(C)(C)NCc1cc(Nc2ccnc3cc(Cl)ccc23)c2c(c1O)CCCC2`: the activity change, negative = inhibition in test [1] was -5.38% [at 11.5 µM]. Moreover, the viability (% of control) in test [2] was 90.1% [at 0.588 µM]. Further, the viability, % of control in test [3] is 102% [at 0.588 µM].
As for `O=C(NCCCCN1CCN(c2cccc(Cl)c2Cl)CC1)c1cc2ccccc2s1`, the Potency was 2.82 µM (active) in test [1], 23.1 µM (active) in test [2] and 23.1 µM (active) in test [3].
For the compound `CC1(C)CC(NC(=O)C(=O)Nc2ccc(Br)cc2)CC(C)(C)N1`, in test [1], the Potency result is “inactive”. Besides, the values for the Potency in test [2] and in test [3] were 3.26 µM (active) and 2.59 µM (active), respectively.
As for `CC(C)c1cccc(C(C)C)c1NC(=O)Nc1ccc(Sc2ccc([N+](=O)[O-])cc2)cc1`, the Potency entry in test [1] was “inactive”. The values for the Potency in test [2] and in test [3] were 7.31 µM (active) and 5.17 µM (active), respectively.
As to `CN(C)CC(=O)Nc1ccc2[nH]c(=O)c3ccccc3c2c1`, the Potency entry in test [1] is “inactive”. Besides, the Potency in test [2] and in test [3] was 20.6 µM (active) in each case.
On to `CCOC(=O)N1CCC(NCCNC(=O)c2ccccc2C)CC1`, for which the Potency entry in test [1], in test [2] and in test [3] was “inactive” in each case.
Take `COc1ccc(-c2cnc(-c3cccc4c3-c3ccccc3C4=O)o2)cc1`: the Potency entry in test [1] was “inactive”. Also, the values for the Potency in test [2] and in test [3] were 0.0893 µM (active) and 0.0709 µM (active), respectively.
As to `CCCOc1ccccc1-c1nc2n[nH]nc2c(=O)[nH]1`, the Potency result in test [1], in test [2] and in test [3] was “inactive” throughout.
For `CCC1(O)CC2c3cc(OC)c(OC)cc3CCN2CC1CC(C)C` (stereo not drawn), the Potency result in test [1], in test [2] and in test [3] was “inactive” in each case.
As to `O=C(Cc1ccc(-c2ccccc2)cc1)NC1CCC1`, the Potency entry in test [1], in test [2] and in test [3] was “inactive” in each case.
As to `Cn1nc(-c2ccc(C(F)(F)F)cc2)nc2c(=O)n(C)c(=O)nc1-2`, the Potency result in test [1] was “inactive”. Besides, the Potency was 3.66 µM (active) in test [2] and 4.11 µM (active) in test [3].

(Values after PubChem BioAssay (NCATS).)
